# Experimental data taken from PubChem BioAssay AID588856 (National Center for Advancing Translational Sciences (NCATS), 2011).
# Out of some 410,000 compounds screened, about 3,100 (0.76%) were called active. Entries that show only a call come without a potency. The call rests on the fitted dose curve; in most records, active means well fitted cell-killing curve with a large enough effect; inactive means no such curve, though single readings can be large or run the other way. The full list was thinned out, with actives kept by preference.
# Experiment: qHTS for Inhibitors of TGF-b: Cytotox Counterscreen
# Settings: HepG2 CAGA-GFP viability, ATP luminescence, 18 h; series mostly up to 46.1 µM
# Summary of the method: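 HepG2 CAGA-GFP cells (1000/well, DMEM with 1% FBS) received compound, then TGF-beta at 500 pg/mL final, and were incubated 18 hours at 37 degrees C. Viability was read by CellTiter-Glo luminescence. Media-only wells were set as complete cell-killing and DMSO as no toxicity.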
# Potency means the concentration at half of the fitted maximal effect.
row,SMILES,Potency
1,CCc1ccc(C(=O)CC2(O)C(=O)N(CCc3ccccc3)c3ccc(Br)cc32)cc1 (stereo unspecified),14.1 µM (active)
2,O=C(NC1(C(F)(F)F)N=C(c2ccccc2)N(C2CCCCC2)C1=O)c1ccccc1F (stereo unspecified),inactive
3,COc1cccc(-c2cc3nc(NCCOc4ccccc4Cl)n(C)c(=O)c3s2)c1,inactive
4,O=[N+]([O-])c1ccc(/C=C/c2ccc3cccnc3c2)cc1,inactive
5,CCN(Cc1ccccc1)Cc1c(O)ccc2c(=O)c(-c3ccc(Cl)cc3Cl)coc12,inactive
6,Cc1cccc(OCC(O)CN2CCN(S(=O)(=O)c3ccc(C)cc3C)CC2)c1 (stereo unspecified),inactive
7,COC(=O)c1ccc(Cn2c(SCC(=O)N(C)c3ccccc3)nc3ccccc32)cc1,inactive
8,COc1cccc(CNc2nc(NCc3ccccc3OC)nc3ccsc23)c1,11.2 µM (active)
9,Cc1onc(C(=O)Nc2ccc3c(c2)OCO3)c1[N+](=O)[O-],inactive
10,CCOC(=O)c1ccc(NC(=O)c2nc(SCc3ccc(F)cc3)ncc2Cl)cc1,inactive
11,O=C(Cc1csc(Nc2nc(=S)[nH]c3ccccc23)n1)NCCCN1CCN(c2cccc(Cl)c2)CC1,inactive
12,CNC(=O)[C@]1(C(F)(F)F)C[C@H](CCc2ccccc2)CCCO1,inactive
13,COc1ccc(CC(=O)Nc2ccc(-c3nc4ccccc4s3)c(C)c2)cc1,inactive
14,CCc1ccc(OCC(O)CN2CCN(CCO)CC2)cc1 (stereo unspecified),inactive
15,Cc1ccc(C(=O)CC2(O)C(=O)N(CCc3ccccc3)c3ccc(Br)cc32)cc1 (stereo unspecified),inactive
16,CNC[C@H](CC1CCCCC1)NC[C@H](NCCC1CCCC1)[C@H](C)O,15.8 µM (active)
17,O=C(CC1NCCc2ccccc21)Nc1cccc(Cl)c1 (stereo unspecified),inactive
18,COc1c(Cl)cc(Cl)cc1C(=O)Nc1cccc2cccnc12,inactive
19,Cc1ccc(C)c(N2CCN(CCCNC(=O)Nc3ccc(Cl)cc3)CC2)c1,10 µM (active)
20,CC(C)(C)C1CCC(NC(=O)c2cnn3c2NC(=C2CC2)C=C3C(F)F)CC1 (stereo unspecified),inactive
21,COC(=O)c1scc(-c2ccccc2)c1S(=O)(=O)Nc1ccccc1,inactive
22,O=C(c1ccco1)n1nc(-c2ccc(Cl)cc2)nc1NCc1ccccc1,inactive

row,SMILES,Potency
1,CCCn1nc(C(=O)NNC(=O)CSCC(=O)Nc2cc(C)on2)c2ccccc2c1=O,11.2 µM (active)
2,Cc1cc(N2CCN(c3cccc(C(F)(F)F)c3)CC2)n2nc(-c3ccccc3)nc2n1,inactive
3,O=C(c1ccco1)N(Cc1cccs1)c1ccc(O)cc1,inactive
4,Cc1ccc(OS(=O)Nc2cccc3nccnc23)cc1 (stereo unspecified),15.8 µM (active)
5,CCCc1cc(-c2nc(-c3ccc(C)cc3)cs2)ccn1,10 µM (active)
6,O=C(Nc1cccc2cccnc12)C(F)(F)F,inactive
7,Cc1cccc(-c2nc3ccc(C(=O)NCCN4CCN(C)CC4)cc3nc2-c2cccc(C)c2)c1,12.6 µM (active)
8,Cc1cccc(CCNC(=O)c2ccc3c(c2)nc2n3CCC(C)C2)c1 (stereo unspecified),inactive
9,CC(C)Nc1nc(NCCOc2ccccc2Cl)c2sccc2n1,inactive
10,Cc1cccc(-c2nnc(SC(C)C(=O)Nc3ccccc3)n2C)c1 (stereo unspecified),inactive
11,O=C1NC(Nc2nc3ccccc3s2)(C(F)(F)F)C(=O)N1C1CCCCC1 (stereo unspecified),11.2 µM (active)
12,Cc1ccc(Cn2cnc3c(cnn3C(C)(C)C)c2=O)c(F)c1,inactive
13,CCS(=O)(=O)c1ncc(N(Cc2ccc(F)cc2)Cc2ccco2)c(C(=O)Nc2cc(C)ccc2C)n1,inactive
14,CC(C)C(=O)NC(NC(=S)NC1CCS(=O)(=O)C1)C(Cl)(Cl)Cl (stereo unspecified),inactive
15,COc1cc(NC(=O)c2cc3ccc4cccnc4c3[nH]2)cc(OC)c1OC,inactive
16,Cc1cccc(-c2nc(SCc3ccc(Br)cc3)n3[nH]c(=O)cc3n2)c1,inactive
17,CCOc1n[nH]c(-c2ccccc2)n1,inactive
18,CCc1ccc(NC(=O)C2CCCN2S(=O)(=O)c2ccc3nc(-c4ccccc4)[nH]c3c2)cc1 (stereo unspecified),inactive
19,Cc1ccc(CS(=O)(=O)c2ncc(Cl)c(C(=O)Nc3nnc(C)s3)n2)cc1,15.8 µM (active)
20,Cc1ccc(C)c(Cn2c(CCCNC(=O)C3CCCCC3)nc3ccccc32)c1,inactive
21,CCCCn1nc(C(=O)Nc2cccc(C(=O)NC3CC3)c2)c2ccccc2c1=O,inactive
22,O=C1Nc2cc(C(=O)N3CCC(N4CCCCC4)CC3)ccc2S/C1=C\c1ccccc1,inactive

row,SMILES,Potency
1,CC(=O)c1c(C)n(S(=O)(=O)c2ccc(Cl)cc2)c2ccc(NS(=O)(=O)c3ccc(Cl)cc3)cc12,inactive
2,COc1ccccc1CNC(=O)CCn1c(=O)c2ccccc2n(CC(=O)Nc2cccc(Cl)c2)c1=O,inactive
3,Cc1cccc(N(Cc2ccccc2)C(=O)c2ccccc2F)c1,inactive
4,Cc1cccc(NC(=O)c2ccc(COc3ccccc3[N+](=O)[O-])o2)n1,inactive
5,O=C(CSc1oc(-c2ccco2)nc1S(=O)(=O)c1ccc(Cl)cc1)c1ccccc1,inactive
6,Cc1ccc(C)c2sc(NC(=O)c3ccc(S(=O)(=O)N4CCCC4)cc3)nc12,inactive
7,O=S(=O)(c1ccc(Cl)cc1)c1nc(-c2ccccc2F)oc1NCCN1CCOCC1,inactive
8,CCOc1ccc(C(=O)N2CCN(CCc3ccccn3)CC2)cc1,inactive
9,Cc1cccc(NS(=O)(=O)c2ccc(-c3cnc(C4CC4)o3)cc2)c1,inactive
10,COc1ccc(N2C(=O)CS(=O)(=O)C23C(=O)N(Cc2ccc(C)cc2)c2ccccc23)cc1Cl (stereo unspecified),inactive
11,N#Cc1cc2[nH]c(=O)c(=O)[nH]c2cc1[N+](=O)[O-],inactive
12,COc1ccccc1CN1CCC(CNC(=O)c2cnn(-c3ccccc3Cl)c2C2CCN(C(=O)OC(C)(C)C)CC2)CC1,inactive
13,Nc1ncnc2nnsc12,inactive
14,CCc1nnc(NS(=O)(=O)c2ccc(NC(=S)NC(=O)/C=C/c3cccs3)cc2)s1,inactive
15,COc1cc(/C=N/O)cc(Br)c1OS(=O)(=O)c1ccc(C)cc1,12.6 µM (active)
16,O=C(Nc1ccccc1Cl)/C(Cl)=C(\Cl)S(=O)c1ccccc1 (stereo unspecified),3.55 µM (active)
17,CCCCc1nn2c(=O)cc(COC(=O)c3cccc(NC(=O)COc4ccccc4)c3)nc2s1,inactive
18,O=C1/C(=C\c2ccc([N+](=O)[O-])cc2)CS(=O)(=O)C/C1=C/c1ccc([N+](=O)[O-])cc1,14.1 µM (active)
19,CC(C)c1ccc(NC(=O)Cn2nnc(C(=O)NCCc3ccccc3)c2N)cc1,inactive
20,COc1ccc(CC(=O)NCc2nnc(SCC(=O)Nc3ncc(C)s3)n2C)cc1,inactive
21,COc1ccc(CS(=O)/C(Cl)=C(/Cl)C(=O)Nc2ccc(OC)nc2)cc1 (stereo unspecified),14.1 µM (active)
22,COc1cc(OC)cc(C(=O)Nc2ccc3nc(Nc4cccc(C(F)(F)F)c4)cc(C)c3c2)c1,inactive
